Experimental data published in PubChem BioAssay (NCI).
The panel holds about 83,000 compounds, 20% with a hit somewhere; the sample as a whole holds those more often.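 For each line, cells grew in 96-well plates with the test compound present at a single concentration for 48 hours.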

Experiments:
Assay in all cases: NCI-60 one-dose screen, 48 h (100 = growth as untreated, 0 = no growth, -100 = all killed)
Conditions in all cases: 10 µM unless noted; active = growth percent below 10; inactive = the rest
SR leukemia = tested on: SR leukemia
OVCAR-8 ovarian = tested on: OVCAR-8 ovarian
OVCAR-5 ovarian = tested on: OVCAR-5 ovarian
OVCAR-4 ovarian = tested on: OVCAR-4 ovarian
SK-OV-3 ovarian = tested on: SK-OV-3 ovarian
IGROV1 ovarian = tested on: IGROV1 ovarian
OVCAR-3 ovarian = tested on: OVCAR-3 ovarian
HS 578T breast = tested on: HS 578T breast
NCI/ADR-RES ovarian = tested on: NCI/ADR-RES ovarian
BT-549 breast = tested on: BT-549 breast
MDA-MB-435 melanoma = tested on: MDA-MB-435 melanoma
SW-620 colon = tested on: SW-620 colon
MCF7 breast = tested on: MCF7 breast
HCT-116 colon = tested on: HCT-116 colon
KM12 colon = tested on: KM12 colon
T-47D breast = tested on: T-47D breast
HCC-2998 colon = tested on: HCC-2998 colon

Measured: growth

O=[N+]([O-])c1ccc(P(=O)(O)O)cc1
inactive: SR leukemia 94.8% | OVCAR-8 ovarian 103% | OVCAR-5 ovarian 101% | OVCAR-4 ovarian 96.2% | SK-OV-3 ovarian 99.8% | IGROV1 ovarian 102% | OVCAR-3 ovarian 113% | HS 578T breast 108% | NCI/ADR-RES ovarian 103% | BT-549 breast 89.9% | MDA-MB-435 melanoma 101% | SW-620 colon 105% | MCF7 breast 91.2% | HCT-116 colon 96.6% | KM12 colon 115%

O=C(O)C(Br)CBr (configuration not stated)
inactive: SR leukemia 99% | OVCAR-8 ovarian 92.9% | OVCAR-5 ovarian 117% | OVCAR-4 ovarian 97.1% | SK-OV-3 ovarian 101% | IGROV1 ovarian 104% | OVCAR-3 ovarian 106% | HS 578T breast 111% | NCI/ADR-RES ovarian 101% | T-47D breast 89.6% | BT-549 breast 100% | MDA-MB-435 melanoma 103% | SW-620 colon 105% | MCF7 breast 87.9% | HCT-116 colon 94.8% | KM12 colon 104%

CC[C@@H](C)C(=O)O[C@H]1[C@H](O)[C@H]2[C@@H](CN3C[C@@H](C)CC[C@H]3[C@@]2(C)O)[C@@H]2C[C@]34O[C@]5(O)[C@@H](OC(=O)[C@@](C)(O)CC)CC[C@@]3(C)[C@@H]5[C@@H](OC(C)=O)[C@@H](OC(C)=O)[C@H]4[C@@]21O
inactive: SR leukemia 100% | OVCAR-8 ovarian 94.2% | OVCAR-5 ovarian 103% | OVCAR-4 ovarian 95.1% | SK-OV-3 ovarian 93.9% | IGROV1 ovarian 106% | OVCAR-3 ovarian 106% | HS 578T breast 97.3% | NCI/ADR-RES ovarian 104% | T-47D breast 97.3% | BT-549 breast 99.7% | MDA-MB-435 melanoma 115% | SW-620 colon 95.2% | HCT-116 colon 98.1% | HCC-2998 colon 87.9% | KM12 colon 100%
